Test in all cases: DAPPL (digital affinity profiling via proximity ligation, sequencing); 10 mM Tris-HCl pH 7.5, 50 mM NaCl, 1 mM DTT, 4% glycerol, room temperature, 30 min; GST-TFs on glutathione beads, 16-mer random dsDNA library, 0.1% formaldehyde crosslink after washing; high values mean tight binding
For one experiment, the target named is T1, FEV (Homo sapiens, UniProt Q99581 1-238).
T1 sequence: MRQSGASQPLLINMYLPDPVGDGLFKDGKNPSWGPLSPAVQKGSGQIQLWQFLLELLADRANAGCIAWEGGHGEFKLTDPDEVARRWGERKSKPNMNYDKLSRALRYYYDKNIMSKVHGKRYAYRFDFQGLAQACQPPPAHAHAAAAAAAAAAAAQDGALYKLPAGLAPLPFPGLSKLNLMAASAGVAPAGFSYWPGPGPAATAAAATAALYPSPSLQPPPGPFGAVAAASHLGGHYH
Conditions: protein: recombinant; tags: N-terminal GST; dsDNA, one strand shown. An outline of the steps:
(§1)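 Beads coated with glutathione captured GST-fused human transcription factors that had been expressed in yeast, and the factors were then given DNA barcodes and pooled with a tag-only sample. The pools were incubated with 200 nmole of a random double-stranded 16-mer DNA library in Tris/NaCl/DTT/glycerol buffer for 30 min at room temperature, washed, crosslinked with 0.1% formaldehyde and proximity-ligated with BsaI/T4 ligase at 37 °C for 1 h. PCR amplification and Illumina NextSeq500 sequencing came last. Binding signal is each hexamer's read frequency for a factor divided by its frequency for the tag-only sample.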

The target in another experiment is ETV5 (Homo sapiens, UniProt P41161 1-510). The note with it: protein: recombinant; tags: N-terminal GST; dsDNA, one strand shown. An outline of the steps: as §1
Chain of ETV5 (P41161 whole entry): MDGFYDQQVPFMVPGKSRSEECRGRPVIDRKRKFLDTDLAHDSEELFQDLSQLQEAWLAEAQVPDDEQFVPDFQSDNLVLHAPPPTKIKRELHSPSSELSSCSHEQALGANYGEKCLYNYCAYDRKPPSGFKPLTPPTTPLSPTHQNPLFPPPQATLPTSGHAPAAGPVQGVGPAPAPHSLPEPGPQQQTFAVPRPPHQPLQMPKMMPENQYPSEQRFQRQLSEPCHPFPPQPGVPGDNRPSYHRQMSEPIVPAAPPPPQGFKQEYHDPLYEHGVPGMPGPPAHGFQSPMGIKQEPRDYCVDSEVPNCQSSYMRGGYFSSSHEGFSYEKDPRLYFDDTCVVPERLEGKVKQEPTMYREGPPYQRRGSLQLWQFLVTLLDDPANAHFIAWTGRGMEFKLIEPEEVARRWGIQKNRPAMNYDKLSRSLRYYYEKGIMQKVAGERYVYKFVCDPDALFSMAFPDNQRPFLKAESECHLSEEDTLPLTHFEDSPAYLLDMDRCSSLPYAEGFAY
The target in another experiment is HSF1 (Homo sapiens, UniProt Q00613 1-529). The note with it: protein: recombinant; tags: N-terminal GST; chain copies: 3; dsDNA, one strand shown. A digest of the protocol:
as §1

A further experiment has as its target T2, SPIC (Homo sapiens, UniProt Q8N5J4 1-248).
T2 sequence: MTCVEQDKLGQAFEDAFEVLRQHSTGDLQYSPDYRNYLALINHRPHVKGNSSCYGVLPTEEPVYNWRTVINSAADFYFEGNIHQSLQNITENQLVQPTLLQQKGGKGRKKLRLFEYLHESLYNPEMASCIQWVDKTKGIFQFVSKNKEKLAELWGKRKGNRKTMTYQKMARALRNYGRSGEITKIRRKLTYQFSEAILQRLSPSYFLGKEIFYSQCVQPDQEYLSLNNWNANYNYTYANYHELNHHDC
The note with it: protein: recombinant; tags: N-terminal GST; dsDNA, one strand shown. An outline of the steps:
as §1

A further experiment concerns the target ELF4 (Homo sapiens, UniProt Q99607 1-663). The note with it: protein: recombinant; tags: N-terminal GST; dsDNA, one strand shown. An outline of the steps: as §1
For a further experiment, the target named is T3, ELK4 (Homo sapiens, UniProt P28324-2 1-405).
T3 sequence: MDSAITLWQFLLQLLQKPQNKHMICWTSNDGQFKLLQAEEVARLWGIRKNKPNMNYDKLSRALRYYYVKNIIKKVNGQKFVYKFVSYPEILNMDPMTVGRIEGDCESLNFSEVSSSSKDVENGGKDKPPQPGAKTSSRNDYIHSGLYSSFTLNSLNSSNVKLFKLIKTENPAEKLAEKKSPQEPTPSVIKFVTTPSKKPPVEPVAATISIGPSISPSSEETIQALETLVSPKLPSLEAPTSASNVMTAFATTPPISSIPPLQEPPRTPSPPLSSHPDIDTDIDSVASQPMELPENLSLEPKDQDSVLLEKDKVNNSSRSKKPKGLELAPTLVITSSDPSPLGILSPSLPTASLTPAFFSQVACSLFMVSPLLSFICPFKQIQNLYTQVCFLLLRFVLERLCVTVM
Conditions: protein: recombinant; tags: N-terminal GST; dsDNA, one strand shown. A digest of the protocol: as §1

In another experiment the target is T4, ETV2 (Homo sapiens, UniProt O00321 1-342).
T4 sequence: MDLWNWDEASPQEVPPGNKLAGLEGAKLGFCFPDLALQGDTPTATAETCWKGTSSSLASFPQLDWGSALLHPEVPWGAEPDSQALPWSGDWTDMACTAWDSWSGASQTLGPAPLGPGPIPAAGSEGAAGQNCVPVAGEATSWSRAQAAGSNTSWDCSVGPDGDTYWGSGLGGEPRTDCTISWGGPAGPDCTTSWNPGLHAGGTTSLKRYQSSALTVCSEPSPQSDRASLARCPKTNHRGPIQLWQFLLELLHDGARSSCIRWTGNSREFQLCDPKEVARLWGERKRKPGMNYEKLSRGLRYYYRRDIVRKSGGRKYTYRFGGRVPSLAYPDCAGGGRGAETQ
The note with it: protein: recombinant; tags: N-terminal GST; dsDNA, one strand shown. An outline of the steps:
as §1

The next experiment deals with T5, ELF3 (Homo sapiens, UniProt P78545 1-371).
T5 sequence: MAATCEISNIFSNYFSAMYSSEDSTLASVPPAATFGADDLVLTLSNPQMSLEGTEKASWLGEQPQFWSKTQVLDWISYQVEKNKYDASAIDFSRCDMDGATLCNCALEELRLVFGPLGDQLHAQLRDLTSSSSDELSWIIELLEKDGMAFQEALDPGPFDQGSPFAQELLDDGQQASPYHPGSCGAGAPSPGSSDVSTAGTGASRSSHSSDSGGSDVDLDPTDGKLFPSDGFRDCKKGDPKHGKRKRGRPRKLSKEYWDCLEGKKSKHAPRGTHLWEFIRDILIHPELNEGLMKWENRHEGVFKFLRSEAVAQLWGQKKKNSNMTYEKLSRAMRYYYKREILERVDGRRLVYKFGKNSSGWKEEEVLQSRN
The note with it: protein: recombinant; tags: N-terminal GST; dsDNA, one strand shown. A digest of the protocol:
as §1

The target in a further experiment is CRX (Homo sapiens, UniProt O43186 1-299). The note with it: protein: recombinant; tags: N-terminal GST; dsDNA, one strand shown. An outline of the steps: as §1
Chain of CRX (O43186 whole entry): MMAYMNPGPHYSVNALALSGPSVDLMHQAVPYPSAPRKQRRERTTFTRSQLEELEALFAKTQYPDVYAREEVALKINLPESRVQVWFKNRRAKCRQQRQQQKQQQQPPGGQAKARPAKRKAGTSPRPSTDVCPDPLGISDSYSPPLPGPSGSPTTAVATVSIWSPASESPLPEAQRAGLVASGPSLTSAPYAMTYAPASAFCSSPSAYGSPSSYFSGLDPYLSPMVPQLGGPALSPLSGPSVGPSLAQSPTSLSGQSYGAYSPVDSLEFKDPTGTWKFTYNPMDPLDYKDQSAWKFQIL
The target of the next experiment is ETV1 (Homo sapiens, UniProt P50549 1-477). The note with it: protein: recombinant; tags: N-terminal GST; dsDNA, one strand shown. An outline of the steps:
as §1

For another experiment, the target named is T6, ERF (Homo sapiens, UniProt P50548 1-548).
T6 sequence: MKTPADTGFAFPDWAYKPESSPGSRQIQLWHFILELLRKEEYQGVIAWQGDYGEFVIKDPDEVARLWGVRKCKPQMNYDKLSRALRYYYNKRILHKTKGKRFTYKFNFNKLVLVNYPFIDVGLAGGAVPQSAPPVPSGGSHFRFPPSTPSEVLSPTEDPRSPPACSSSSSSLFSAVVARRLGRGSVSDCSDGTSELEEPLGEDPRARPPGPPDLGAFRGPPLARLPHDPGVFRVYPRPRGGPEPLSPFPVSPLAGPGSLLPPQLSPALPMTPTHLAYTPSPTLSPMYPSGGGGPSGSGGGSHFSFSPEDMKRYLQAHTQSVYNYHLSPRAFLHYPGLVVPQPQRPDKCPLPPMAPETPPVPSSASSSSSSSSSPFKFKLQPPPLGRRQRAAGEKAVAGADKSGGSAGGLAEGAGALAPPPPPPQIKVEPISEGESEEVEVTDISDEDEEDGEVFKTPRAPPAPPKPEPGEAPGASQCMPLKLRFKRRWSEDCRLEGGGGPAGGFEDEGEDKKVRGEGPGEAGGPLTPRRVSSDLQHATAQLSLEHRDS
Conditions: protein: recombinant; tags: N-terminal GST; dsDNA, one strand shown. A digest of the protocol:
as §1

The target of another experiment is T7, ETV3L (Homo sapiens, UniProt Q6ZN32 1-361).
T7 sequence: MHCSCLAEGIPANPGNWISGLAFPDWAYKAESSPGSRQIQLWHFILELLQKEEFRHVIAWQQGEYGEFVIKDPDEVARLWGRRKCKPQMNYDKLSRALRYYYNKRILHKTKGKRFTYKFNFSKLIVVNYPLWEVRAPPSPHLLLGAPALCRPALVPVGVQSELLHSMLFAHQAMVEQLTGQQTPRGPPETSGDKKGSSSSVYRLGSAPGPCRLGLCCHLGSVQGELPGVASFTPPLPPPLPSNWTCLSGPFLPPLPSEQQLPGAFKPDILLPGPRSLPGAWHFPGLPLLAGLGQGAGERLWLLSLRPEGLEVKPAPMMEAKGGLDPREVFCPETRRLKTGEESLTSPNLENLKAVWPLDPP
The note with it: protein: recombinant; tags: N-terminal GST; dsDNA, one strand shown. An outline of the steps: as §1

In another experiment the target is T8, ETS2 (Homo sapiens, UniProt P15036 1-469).
T8 sequence: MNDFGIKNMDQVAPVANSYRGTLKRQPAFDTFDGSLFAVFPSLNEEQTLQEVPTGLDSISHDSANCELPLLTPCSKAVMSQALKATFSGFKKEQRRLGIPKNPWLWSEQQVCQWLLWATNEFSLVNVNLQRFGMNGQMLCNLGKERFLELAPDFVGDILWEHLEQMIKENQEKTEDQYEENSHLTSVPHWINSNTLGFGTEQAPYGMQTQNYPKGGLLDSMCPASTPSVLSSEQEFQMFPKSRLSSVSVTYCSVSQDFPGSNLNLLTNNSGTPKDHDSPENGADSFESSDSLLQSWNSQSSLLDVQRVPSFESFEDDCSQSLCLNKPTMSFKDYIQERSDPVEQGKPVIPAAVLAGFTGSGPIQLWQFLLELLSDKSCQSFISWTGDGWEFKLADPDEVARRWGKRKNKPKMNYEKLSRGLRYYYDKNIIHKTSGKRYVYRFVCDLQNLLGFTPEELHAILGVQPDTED
The note with it: protein: recombinant; tags: N-terminal GST; dsDNA, one strand shown. An outline of the steps:
as §1

A further experiment concerns the target T9, SPDEF (Homo sapiens, UniProt O95238 1-335).
T9 sequence: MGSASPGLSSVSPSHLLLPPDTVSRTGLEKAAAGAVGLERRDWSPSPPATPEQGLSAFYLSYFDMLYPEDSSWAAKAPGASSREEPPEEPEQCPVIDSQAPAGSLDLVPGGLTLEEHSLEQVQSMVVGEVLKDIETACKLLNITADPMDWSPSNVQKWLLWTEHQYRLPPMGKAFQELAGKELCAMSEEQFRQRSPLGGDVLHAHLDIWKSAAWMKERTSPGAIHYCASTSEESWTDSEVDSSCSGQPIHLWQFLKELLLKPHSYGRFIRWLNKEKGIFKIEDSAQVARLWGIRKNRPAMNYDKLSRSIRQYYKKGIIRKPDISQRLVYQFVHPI
The note with it: protein: recombinant; tags: N-terminal GST; dsDNA, one strand shown. An outline of the steps: as §1

The target of another experiment is T10, ETV7 (Homo sapiens, UniProt Q9Y603 1-341).
T10 sequence: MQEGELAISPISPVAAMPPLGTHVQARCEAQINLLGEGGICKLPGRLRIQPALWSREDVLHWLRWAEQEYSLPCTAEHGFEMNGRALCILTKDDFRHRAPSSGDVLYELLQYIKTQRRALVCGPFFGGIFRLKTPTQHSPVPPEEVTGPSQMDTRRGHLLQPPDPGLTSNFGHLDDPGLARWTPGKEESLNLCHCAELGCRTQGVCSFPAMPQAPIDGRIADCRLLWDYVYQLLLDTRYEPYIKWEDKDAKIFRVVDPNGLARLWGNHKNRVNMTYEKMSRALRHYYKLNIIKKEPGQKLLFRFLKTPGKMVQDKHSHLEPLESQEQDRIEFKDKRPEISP
The note with it: protein: recombinant; tags: N-terminal GST; dsDNA, one strand shown. An outline of the steps:
as §1

Another experiment deals with T11, ELF5 (Homo sapiens, UniProt Q9UKW6-2 1-255).
T11 sequence: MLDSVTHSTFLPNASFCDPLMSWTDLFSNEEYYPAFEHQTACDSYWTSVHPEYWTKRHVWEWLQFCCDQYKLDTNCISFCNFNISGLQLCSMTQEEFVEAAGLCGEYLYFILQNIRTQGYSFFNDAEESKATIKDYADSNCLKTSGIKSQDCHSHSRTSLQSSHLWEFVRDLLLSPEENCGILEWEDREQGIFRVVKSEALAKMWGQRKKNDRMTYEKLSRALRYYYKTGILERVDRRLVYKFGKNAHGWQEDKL
The note with it: protein: recombinant; tags: N-terminal GST; dsDNA, one strand shown. An outline of the steps: as §1

The target in the next experiment is T12, ETV3 (Homo sapiens, UniProt P41162-2 1-143).
T12 sequence: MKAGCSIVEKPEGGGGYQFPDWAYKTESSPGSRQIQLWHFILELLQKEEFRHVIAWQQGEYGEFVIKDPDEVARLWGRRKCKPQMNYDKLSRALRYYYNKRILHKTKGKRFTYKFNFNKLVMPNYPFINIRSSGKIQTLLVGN
Conditions: protein: recombinant; tags: N-terminal GST; dsDNA, one strand shown. A digest of the protocol:
as §1

The next experiment has as its target ETV6 (Homo sapiens, UniProt P41212 1-452). Conditions: protein: recombinant; tags: N-terminal GST; dsDNA, one strand shown. A digest of the protocol: as §1

Chain of ETV6 (P41212 whole entry): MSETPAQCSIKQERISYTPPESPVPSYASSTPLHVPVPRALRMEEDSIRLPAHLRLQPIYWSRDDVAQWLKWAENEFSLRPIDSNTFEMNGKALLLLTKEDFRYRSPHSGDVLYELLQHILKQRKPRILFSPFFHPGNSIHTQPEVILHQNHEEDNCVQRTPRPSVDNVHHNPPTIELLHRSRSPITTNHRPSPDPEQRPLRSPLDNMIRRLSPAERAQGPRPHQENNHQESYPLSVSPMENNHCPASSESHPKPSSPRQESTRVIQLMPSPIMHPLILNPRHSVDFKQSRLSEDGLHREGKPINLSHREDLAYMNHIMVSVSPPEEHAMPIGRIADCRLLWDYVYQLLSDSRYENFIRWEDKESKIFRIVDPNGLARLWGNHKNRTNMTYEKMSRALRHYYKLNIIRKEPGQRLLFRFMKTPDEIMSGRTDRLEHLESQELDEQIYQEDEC
Chain of ELF4 (Q99607 whole entry): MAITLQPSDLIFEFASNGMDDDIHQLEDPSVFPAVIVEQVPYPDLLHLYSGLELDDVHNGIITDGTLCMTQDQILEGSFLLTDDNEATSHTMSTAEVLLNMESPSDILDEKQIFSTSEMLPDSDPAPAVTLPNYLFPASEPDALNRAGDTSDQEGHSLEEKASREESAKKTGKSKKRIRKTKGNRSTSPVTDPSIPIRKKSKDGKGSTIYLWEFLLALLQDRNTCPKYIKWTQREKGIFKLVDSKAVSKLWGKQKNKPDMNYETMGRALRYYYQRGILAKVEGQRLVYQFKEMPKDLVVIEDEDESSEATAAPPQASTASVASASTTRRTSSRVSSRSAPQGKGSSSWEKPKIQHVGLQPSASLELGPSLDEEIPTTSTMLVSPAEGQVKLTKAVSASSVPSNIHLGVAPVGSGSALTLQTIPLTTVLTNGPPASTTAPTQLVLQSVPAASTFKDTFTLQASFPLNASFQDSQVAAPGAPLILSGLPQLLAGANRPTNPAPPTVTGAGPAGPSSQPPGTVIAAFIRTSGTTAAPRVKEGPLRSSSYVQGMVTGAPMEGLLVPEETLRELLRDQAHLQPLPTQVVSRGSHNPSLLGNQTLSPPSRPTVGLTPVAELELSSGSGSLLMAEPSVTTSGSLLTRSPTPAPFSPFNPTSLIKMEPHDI
Chain of HSF1 (Q00613 whole entry): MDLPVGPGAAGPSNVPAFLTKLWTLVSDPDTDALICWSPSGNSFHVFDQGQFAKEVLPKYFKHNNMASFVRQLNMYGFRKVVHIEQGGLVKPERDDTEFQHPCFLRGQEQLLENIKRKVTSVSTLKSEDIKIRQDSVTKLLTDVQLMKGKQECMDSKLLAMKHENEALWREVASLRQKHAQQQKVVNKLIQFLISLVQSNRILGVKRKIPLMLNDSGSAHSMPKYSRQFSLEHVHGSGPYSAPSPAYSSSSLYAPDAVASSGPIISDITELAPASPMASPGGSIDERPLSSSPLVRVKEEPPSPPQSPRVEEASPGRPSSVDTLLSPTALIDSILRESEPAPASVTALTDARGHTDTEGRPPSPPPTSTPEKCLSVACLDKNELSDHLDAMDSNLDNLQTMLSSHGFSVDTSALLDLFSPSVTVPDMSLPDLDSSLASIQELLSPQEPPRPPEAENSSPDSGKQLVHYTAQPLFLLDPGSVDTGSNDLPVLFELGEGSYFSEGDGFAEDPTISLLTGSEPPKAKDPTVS
Chain of ETV1 (P50549 whole entry): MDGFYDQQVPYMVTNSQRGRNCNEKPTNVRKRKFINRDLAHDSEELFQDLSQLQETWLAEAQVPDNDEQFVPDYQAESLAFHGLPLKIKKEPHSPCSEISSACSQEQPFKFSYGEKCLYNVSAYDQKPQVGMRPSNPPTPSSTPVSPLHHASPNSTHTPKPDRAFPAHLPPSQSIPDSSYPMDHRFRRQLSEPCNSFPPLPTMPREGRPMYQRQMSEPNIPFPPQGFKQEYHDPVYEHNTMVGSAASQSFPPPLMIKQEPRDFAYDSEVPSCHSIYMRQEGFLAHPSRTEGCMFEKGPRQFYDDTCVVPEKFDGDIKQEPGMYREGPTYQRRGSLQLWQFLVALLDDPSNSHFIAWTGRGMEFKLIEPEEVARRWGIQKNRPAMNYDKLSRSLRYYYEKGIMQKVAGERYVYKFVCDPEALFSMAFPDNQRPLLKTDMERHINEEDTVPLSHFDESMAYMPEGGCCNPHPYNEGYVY

ATAACC: the binding signal was 1.22 fold enrichment (6-mer frequency, TF over GST control) with FEV; 1.21 fold enrichment (6-mer frequency, TF over GST control) with ETV5; 1.09 fold enrichment (6-mer frequency, TF over GST control) in the experiment with HSF1; 1.05 fold enrichment (6-mer frequency, TF over GST control) with SPIC; 1.23 fold enrichment (6-mer frequency, TF over GST control) in the experiment with ELF4; 1.18 fold enrichment (6-mer frequency, TF over GST control) with ELK4. Moreover, the binding signal in the experiment with ETV2 was 1.05 fold enrichment (6-mer frequency, TF over GST control); with ELF3 it was 1.21 fold enrichment (6-mer frequency, TF over GST control); with CRX, 1.27 fold enrichment (6-mer frequency, TF over GST control); in the experiment with ETV1, 1.1 fold enrichment (6-mer frequency, TF over GST control); in the experiment with ERF it was 1.08 fold enrichment (6-mer frequency, TF over GST control); in the experiment with ETV3L, 1.18 fold enrichment (6-mer frequency, TF over GST control). Further, the binding signal with ETS2 is 1.21 fold enrichment (6-mer frequency, TF over GST control); in the experiment with SPDEF it was 1.22 fold enrichment (6-mer frequency, TF over GST control); in the experiment with ETV7 it was 1.25 fold enrichment (6-mer frequency, TF over GST control); with ELF5, 1.16 fold enrichment (6-mer frequency, TF over GST control); in the experiment with ETV3, 1.15 fold enrichment (6-mer frequency, TF over GST control); in the experiment with ETV6 it was 1.17 fold enrichment (6-mer frequency, TF over GST control).

The values are drawn from publication PMC7862700, “An all-to-all approach to the identification of sequence-specific readers for epigenetic DNA modifications on cytosine”.
